From PubChem BioAssay (NCATS) come the findings set out here.

Where “and” joins values, the source holds several entries; their conditions need not be identical. Identical values can stand only once. A number with no mark means an inactive call. Results filed as inconclusive are left out. Calls of active or inactive are those of the source. Calls come from the whole dose curve; as a rule, active = well fitted curve in the direction sought with a large enough effect; inconclusive = small, poorly fitted or top-dose-only effect, or another doubt; inactive = no such curve, though single readings can be large; an effect the other way counts as inactive or inconclusive.

For assay [1], the system named is Zika virus NS2B-NS3 protease (linked construct). Nature of the assay: Primary screen NINDS Rhodamine qHTS for Zika virus inhibitors (AID 1347160). Note: % is set by controls: 0 for no effect and ±100 for the full control effect; nearly all actives have a fitted effect of over 55% in size. Put shortly:
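Purified NS2B-NS3 protease with the NS2B hydrophilic domain joined by a flexible linker (25 nM) in 10 mM Tris-HCl pH 8.0, 0.01% Tween 20, preincubated 15 min at RT with compound; Rhodamine110 peptide substrate 1.5 µM; fluorescence change over 15 min; 4-parameter Hill fit.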
In general terms: qHTS replaces the single test concentration by a dilution series.

Assay [2] in a line: Primary qHTS for inhibitors of nuclear receptor binding SET domain protein 2 (NSD2) in an isogenic RCH-ACV NSD2 p.E1099K mutant (9B) (AID 1645876). Note: nearly all actives have a fitted effect of over 70% in size. Note: potency is the fitted concentration of half-maximal effect.
The target of assay [3] is Glutathione peroxidase 1 (Homo sapiens) (UniProt P07203). Nature of the assay: Primary qHTS Assay for Inhibitors of Recombinant Selenoprotein Glutathione Peroxidase 1 (GPX1) (AID 1845191). Note: nearly all actives have a fitted effect of over 65% in size. The gist of the method:
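Recombinant GPX1 (10 nM final) was preincubated with compound for 30 min at room temperature, then reacted with 1 mM GSH, 0.5 mM CHP, 0.5 mM NADPH and 100 nM glutathione reductase; NADPH fluorescence (340/450 nm) was read at 0 and 15 min.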

Assay [4] addresses Phospholipid hydroperoxide glutathione peroxidase GPX4 (Homo sapiens) (UniProt P36969). Briefly: Primary qHTS Assay for Inhibitors of Recombinant Selenoprotein Glutathione Peroxidase 4 (GPX4) (AID 1845192). Note: % is set by controls: 0 for no effect and ±100 for the full control effect; nearly all actives have a fitted effect of over 65% in size. Put shortly:
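GR-coupled readout: 100 nM GR, 1 mM GSH, 0.5 mM NADPH; NADPH fluorescence (ex 340/em 450 nm) read at t=0 and after 15 min RT. GPX4 200 nM, preincubated 30 min with compound; substrate 0.5 mM CHP.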

The target of assay [5] is Luciferin 4-monooxygenase (Photinus pyralis) (UniProt P08659). Nature of the assay: Primary firefly luciferase (FLuc) qHTS assay for identification of artifact compounds. (AID 1845220). Note: nearly all actives have a fitted effect of over 60% in size. Particulars: outcome: dose series up to 54.1 µM unless noted. Put shortly: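 In this counter-screen for luciferase artifacts, test compounds met substrate (10 uM each luciferin and ATP) before 10 nM enzyme started the reaction. Light output was measured 5 min later.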

Assay [6] in a line: Primary fluorescence-based thiol-reactive (MSTI) qHTS assay for identification of artifact compounds. (AID 1845221). Note: nearly all actives have a fitted effect of over 65% in size. Note: potency is the fitted concentration of half-maximal effect. Put shortly: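 One-hour, room-temperature, dark incubation of compound with 4 uM MSTI in PBS (pH 7.4, 2% DMSO) precedes a fluorescence read at 525 nm excitation, 598 nm emission; Hill-equation fitting yields concentration-response values.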
The subject of assay [7] is Nanoluciferase (engineered Oplophorus gracilirostris luciferase). Briefly: Primary Nanoluciferase (NLuc) qHTS assay for identification of artifact compounds. (AID 1845222).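 Note: NLuc secreted into diluted conditioned medium of S16 cells; 0% = DMSO and -100% = no enzyme.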 The gist of the method: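 Using secreted nanoluciferase in S16 culture medium (0.22 um filtered, 1:55 dilution), compounds were preincubated 15 min at RT. Signal was generated with Nano-Glo reagent (1:100) over 5 min.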

Assay [8] has as its system CRL-7250. Briefly: Cytotoxic Profiling of Annotated Libraries Using Quantitative High-Throughput Screening (AID 1296008). For max response: % is set by controls: 0 for no effect and ±100 for the full control effect. Note: nearly all actives have a fitted effect of over 60% in size. Note: potency is the fitted concentration of half-maximal effect. Particulars: Five cell lines viability, CellTiter-Glo ATP luminescence, 48-72 h; max response: hits give low values. Put shortly: (§1)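 Compounds were pin-transferred onto cells and incubated 48 or 72 hr at 37 degree Celsius, 95% humidity. CellTiter-Glo was added, plates sat 10 min at room temperature, then ATP-coupled luminescence was imaged as the viability read-out.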
(ATP-based viability assays read luminescence as a measure of living cells.)

Assay [9] deals with HEK293. Described as above. Particulars: Five cell lines viability, CellTiter-Glo ATP luminescence, 48-72 h; max response: hits give low values. The gist of the method: as §1
In assay [10] the test system is NIH3T3. The description is as above. Conditions: Five cell lines viability, CellTiter-Glo ATP luminescence, 48-72 h; max response: hits give low values. Put shortly:
as §1

Assay [11] concerns C33A. Nature of the assay: Primary qHTS to identify gynecologic anti-cancer compounds using libraries of approved drugs and bioactive compounds (AID 1345084). Note: nearly all actives have a fitted effect of over 55% in size. Note: potency is the fitted concentration of half-maximal effect. Particulars: Gynecologic cancer cell panel viability, ATPlite luminescence, 48 h; series mostly up to 57.5 µM. The gist of the method: (§2)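 In this quantitative HTS, cell killing is estimated from loss of ATP-dependent luciferase light. Cells see five compound concentrations over a 48 h exposure.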

Assay [12] deals with CASKI. The description is as above. Particulars: Gynecologic cancer cell panel viability, ATPlite luminescence, 48 h; series mostly up to 57.5 µM. The gist of the method: as §2
Assay [13] has as its system Es-2. The assay is described as above. Conditions: Gynecologic cancer cell panel viability, ATPlite luminescence, 48 h; series mostly up to 57.5 µM. Put shortly:
as §2

Assay [14] deals with Hek293T. Described as above. Particulars: Gynecologic cancer cell panel viability, ATPlite luminescence, 48 h, control line for the selectivity index; series mostly up to 57.5 µM. The gist of the method: as §2
The test system of assay [15] is OV90. Described as above. Conditions: Gynecologic cancer cell panel viability, ATPlite luminescence, 48 h; series mostly up to 57.5 µM. The gist of the method: as §2
For assay [16], the system named is PA-1. The assay is described as above. Conditions: Gynecologic cancer cell panel viability, ATPlite luminescence, 48 h; series mostly up to 57.5 µM. The gist of the method:
as §2

Assay [17] concerns Tov-21-G. The assay is described as above. Particulars: Gynecologic cancer cell panel viability, ATPlite luminescence, 48 h; series mostly up to 57.5 µM. The gist of the method:
as §2

Assay [18] relates to Tov112D. Described as above. Conditions: Gynecologic cancer cell panel viability, ATPlite luminescence, 48 h; series mostly up to 57.5 µM. Put shortly:
as §2

Assay [19] addresses Calcium and integrin-binding protein 1 (Homo sapiens) (UniProt Q99828). Briefly: Primary qHTS for Identification of Calcium Integrin Binding Protein 1 (CIB1) Competitor (AID 1508620).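 Note: GST tagged CIB1 binding a fluorescein labelled alphaIIb integrin peptide tracer; top concentration of the series differs between compounds; % is set by controls: 0 for no effect and ±100 for the full control effect.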 Put shortly:
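Fluorescence polarization competition: CIB1-GST (1 uM final) preincubated with compound 15 min at room temperature, then FITC-labeled alphaIIb peptide (100 nM final) added for another 15 min. Polarization read at Ex 480/Em 540.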

The subject of assay [20] is HaCat. Nature of the assay: Cytotoxic Profiling of Annotated Libraries Using Quantitative High-Throughput Screening (AID 1296008). For max response: % is set by controls: 0 for no effect and ±100 for the full control effect. Note: nearly all actives have a fitted effect of over 60% in size. Note: potency is the fitted concentration of half-maximal effect. Particulars: Five cell lines viability, CellTiter-Glo ATP luminescence, 48-72 h; max response: hits give low values. The gist of the method: as §1

Chain of Phospholipid hydroperoxide glutathione peroxidase GPX4 (Homo sapiens) (P36969 whole entry, looked up): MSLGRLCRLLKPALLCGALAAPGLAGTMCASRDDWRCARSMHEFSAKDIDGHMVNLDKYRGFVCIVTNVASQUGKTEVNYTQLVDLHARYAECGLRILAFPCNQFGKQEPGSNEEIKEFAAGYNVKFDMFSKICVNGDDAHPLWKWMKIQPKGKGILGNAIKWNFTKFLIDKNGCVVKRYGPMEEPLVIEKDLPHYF
Chain of Glutathione peroxidase 1 (Homo sapiens) (P07203 whole entry, looked up): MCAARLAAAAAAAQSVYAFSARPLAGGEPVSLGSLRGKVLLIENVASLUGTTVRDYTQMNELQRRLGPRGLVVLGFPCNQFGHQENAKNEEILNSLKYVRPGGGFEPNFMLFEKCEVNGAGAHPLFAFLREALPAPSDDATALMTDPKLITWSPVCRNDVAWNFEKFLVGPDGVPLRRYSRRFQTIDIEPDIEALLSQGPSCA
Chain of Calcium and integrin-binding protein 1 (Homo sapiens) (Q99828 whole entry, looked up): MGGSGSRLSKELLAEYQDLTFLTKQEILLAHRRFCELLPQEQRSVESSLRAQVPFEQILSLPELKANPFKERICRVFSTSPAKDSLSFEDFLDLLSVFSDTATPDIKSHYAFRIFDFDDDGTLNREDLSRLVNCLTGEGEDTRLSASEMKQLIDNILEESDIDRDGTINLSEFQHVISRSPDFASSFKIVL

With `CN(C)[C@@H]1C(=O)C(C(N)=O)=C(O)[C@@]2(O)C(=O)C3=C(O)c4c(O)ccc(Cl)c4[C@@](C)(O)C3C[C@@H]12` (some centres not stated), the Potency entry in assay [1], in assay [2], in [3], in assay [4], in assay [7] and in [11] was “inactive” throughout. For the same compound, the Potency result in assay [12], in assay [13], in assay [14], in assay [15], in assay [16] and in assay [17] was “inactive” each time. Besides, in assay [18], the Potency result was “inactive”. In addition, the compound was classed as inactive in assay [5] and in assay [10]. In addition, the Potency in assay [6] is 1680 nM (active). The max response in assay [8] was -6.15%; in assay [9], 0.697%.
Consider `CC1=CC2/C=C(\C)CCCC(O)/C=C/C(=O)OC23C(=O)NC(CC(C)C)C3C1C` (configuration not stated), for which the Potency result in assay [1], in assay [19], in assay [2], in [3], in assay [4] and in assay [6] was “inactive” in each case. Besides, the Potency result in assay [7], in assay [11], in [13], in assay [14], in assay [15] and in [16] was “inactive” in each case. In addition, the Potency result in assay [17] and in assay [18] was “inactive” each time. Besides, the compound was called inactive in [5] and in assay [8]. Further, the max response in assay [9] is -0.114%; in [20], -3.87%; in [10], 1.49%.
For the compound `CCCCN1[C@@H]2CC[C@H]1CC(OC(c1ccc(F)cc1)c1ccc(F)cc1)C2` (some centres not stated), the Potency entry in assay [1], in assay [3], in assay [4], in assay [6], in [7] and in [17] was “inactive” each time. Besides, the Potency in [2] was 12.9 µM (active); in [9], 23100 nM (active); in assay [11], 22400 nM (active); in assay [15] it was 12600 nM (active); in assay [16], 14100 nM (active). Besides, the call in assay [5] was inactive. Further, the max response was -21.5% in [8] and -29% in [20].
On to `C[C@@]1(CO)[C@H](O)CC[C@@]2(C)[C@H]1CC[C@H]1C[C@@H]3C[C@@]12CC[C@]3(O)CO`, for which the Potency result in [19], in [3], in assay [4], in assay [6], in [7] and in assay [11] was “inactive” throughout. The Potency result in [12], in [14] and in assay [17] was “inactive” throughout. The Potency was 3.19 µM (active) in assay [2], 2550 nM (active) in assay [9], 9040 nM (active) in assay [20] and 6400 nM (active) in [10]. The outcome in assay [5] was inactive. In addition, the max response in assay [8] is -2.86%.
Consider `Cc1sc2c(c1C)C(c1ccc(Cl)cc1)=NC(CC(=O)Nc1ccc(O)cc1)c1nnc(C)n1-2` (configuration not stated), for which the Potency result in assay [1], in assay [19], in assay [4], in assay [7], in [11] and in assay [12] was “inactive” in each case. In addition, the Potency result in [13] and in assay [14] was “inactive” each time. For the same compound, the Potency in assay [2] was 129 nM (active) and 263 nM (active); in assay [8] it was 1160 nM (active); in assay [9], 1460 nM (active); in assay [10] it was 1300 nM (active); in assay [16] it was 1780 nM (active). For the same compound, the outcome in assay [5] was inactive. For the same compound, the max response in [20] was -9.94%.
On to `C[C@@H]1C[C@@H](O)[C@]2(O)O[C@@H]3C[C@@]4(C=O)C(CC[C@@H]5C4CC[C@]4(C)[C@@H](C6=CC(=O)OC6)CC[C@]54O)C[C@H]3O[C@@H]2O1` (some centres not stated), for which the Potency result in [1], in assay [19], in [3], in assay [4], in assay [7] and in assay [11] was “inactive” throughout. Also, the Potency in assay [2] was 0.0563 µM (active); in assay [8] it was 35.5 nM (active); in assay [9], 44.7 nM (active); in [20], 252 nM (active). In addition, in assay [5], the outcome is “inactive [at 25.7 µM]”.
